The source of these data is PubChem BioAssay (NCI).

About 83,000 compounds went through this panel and 20% of them were active in at least one assay; those are over-represented in the sample as a whole.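 Activity criterion: percent growth below 10, measured after cells in 96-well plates were exposed to a single compound concentration for 48 hours.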 Values without a mark were called inactive. Calls of active or inactive are those of the source.

Test systems include NCI-H23 lung; NCI-H226 lung; NCI-H322M lung; HOP-62 NSCLC; NCI-H460 lung; HOP-92 NSCLC; A549/ATCC NSCLC; 786-0 renal; COLO 205 colon; DU-145 prostate; K-562 leukemia; MALME-3M melanoma; MDA-MB-231 breast; RXF 393 renal; SF-268 CNS; SF-295 CNS; SF-539 CNS; UACC-257 melanoma; M14 melanoma; NCI-H522 lung.
What all share (test): NCI-60 one-dose screen, 48 h (100 = growth as untreated, 0 = no growth, -100 = all killed)
What all share (conditions): 10 µM unless noted

Take `CC(C)(C)c1cc(/C=N/NC(=O)c2ccccc2NC(=O)c2cccs2)c(O)c(C(C)(C)C)c1`: the growth in the assay with NCI-H23 lung was 48.6%; in the assay with NCI-H226 lung, 55.1%; in the assay on NCI-H322M lung, 39.1%; in the assay with HOP-62 NSCLC, 20.7%; in the assay on NCI-H460 lung, -11% (active); in the assay with HOP-92 NSCLC, 75.4%. The growth is 12.8% in the assay on A549/ATCC NSCLC; 18.4% with 786-0 renal; 4.49% (active) in the assay with COLO 205 colon; 32.5% with DU-145 prostate; 13.1% in the assay on K-562 leukemia; 49.6% in the assay with MALME-3M melanoma. The growth in the assay with MDA-MB-231 breast was 44.3%; in the assay with RXF 393 renal, 64.6%; in the assay with SF-268 CNS, 24.6%; with SF-295 CNS, 40%; in the assay on SF-539 CNS, 51.7%; in the assay with UACC-257 melanoma, 38.6%. In the assay with M14 melanoma, the growth is 27.6%.
`CCN(CC)c1ccc(/C=N/NC(=O)CSc2nc3ccccc3c(=O)n2Cc2ccc(S(N)(=O)=O)cc2)c(O)c1`: the growth with NCI-H23 lung was 39.6%; in the assay on NCI-H226 lung it was 31.1%; in the assay with NCI-H322M lung, 27.1%; in the assay with HOP-62 NSCLC it was 21.2%; in the assay on NCI-H460 lung, 6.78% (active); with HOP-92 NSCLC, 58.4%. Further, the growth with A549/ATCC NSCLC was 29%; in the assay on 786-0 renal, 32.6%; in the assay with COLO 205 colon, -2.18% (active); in the assay on DU-145 prostate, 37.8%; in the assay on K-562 leukemia, 6.12% (active); with MALME-3M melanoma, 31.3%. In addition, the growth in the assay with MDA-MB-231 breast was 25.3%; in the assay with RXF 393 renal, 42.6%; in the assay with SF-268 CNS it was 18.6%; in the assay on SF-295 CNS it was 20.3%; with SF-539 CNS, 27.9%; with UACC-257 melanoma, 13%. In addition, in the assay with M14 melanoma, the growth was 4.26% (active).
As to `CC(=O)N1N=C(c2ccc(-n3ccc(C(F)(F)F)n3)c(F)c2)CC1c1ccc[nH]1` (stereo not given), the growth in the assay on NCI-H23 lung was 100%; with NCI-H226 lung it was 106%; with NCI-H322M lung it was 110%; in the assay on HOP-62 NSCLC it was 112%; in the assay with NCI-H460 lung it was 103%; in the assay on HOP-92 NSCLC, 130%. Moreover, the growth was 104% with A549/ATCC NSCLC; 102% in the assay with 786-0 renal; 122% in the assay on COLO 205 colon; 109% with DU-145 prostate; 91.9% in the assay on K-562 leukemia; 102% with MALME-3M melanoma. In addition, the growth with MDA-MB-231 breast is 105%; with RXF 393 renal, 116%; in the assay on SF-268 CNS it was 104%; in the assay with SF-295 CNS it was 98.8%; in the assay on SF-539 CNS, 102%; in the assay with UACC-257 melanoma it was 96.4%. In the assay with M14 melanoma, the growth is 102%.
On to `COc1cccc(-c2cc(C(=O)Nc3ccc(/C=C/c4ccc(OC5CCN(C)CC5)cc4)cc3)ccc2OC)c1`, for which the growth was 12.6% in the assay with NCI-H23 lung; 76.2% with NCI-H226 lung; 5.51% (active) with NCI-H322M lung; -27.5% (active) in the assay on HOP-62 NSCLC; -72.3% (active) in the assay with NCI-H460 lung; 11% in the assay on HOP-92 NSCLC. Also, the growth was -34% (active) with A549/ATCC NSCLC; -95.2% (active) in the assay with 786-0 renal; 29.1% with COLO 205 colon; -64.9% (active) in the assay with DU-145 prostate; -47.9% (active) in the assay on K-562 leukemia; 51.3% in the assay with MALME-3M melanoma. Besides, the growth is -60.5% (active) in the assay on MDA-MB-231 breast; 28.9% in the assay with RXF 393 renal; -30.8% (active) with SF-268 CNS; -63% (active) in the assay with SF-295 CNS; 8.18% (active) in the assay with SF-539 CNS; 83.7% in the assay with UACC-257 melanoma. Further, in the assay on M14 melanoma, the growth is -21.8% (active).
In the case of `CCCCCN1C=C/C(=C\C(=O)N(C)c2ccc(OC(F)(F)F)cc2)c2ccccc21`, the growth with NCI-H23 lung is 87.1%; with NCI-H226 lung it was 95%; with NCI-H322M lung, 99.6%; in the assay on HOP-62 NSCLC, 90.8%; in the assay on NCI-H460 lung it was 101%; in the assay on HOP-92 NSCLC it was 98.1%. The growth with A549/ATCC NSCLC was 91.3%; with 786-0 renal it was 99.4%; in the assay on DU-145 prostate it was 110%; in the assay with K-562 leukemia, 90.3%; in the assay on MALME-3M melanoma, 95.3%; in the assay with MDA-MB-231 breast it was 97.7%. The growth was 107% in the assay with RXF 393 renal; 100% in the assay with SF-268 CNS; 93% in the assay with SF-295 CNS; 103% in the assay with SF-539 CNS; 93.8% in the assay on UACC-257 melanoma; 102% in the assay on M14 melanoma.
In the case of `COc1cc(CC(=O)n2ncc3ccc(N)cc32)cc(OC)c1OC`, the growth was 91.4% in the assay with NCI-H23 lung; 94.9% in the assay with NCI-H226 lung; 88.5% in the assay with NCI-H322M lung; 94.8% in the assay on HOP-62 NSCLC; 102% in the assay on NCI-H460 lung; 99% in the assay on HOP-92 NSCLC. Further, the growth in the assay on A549/ATCC NSCLC was 98.9%; with 786-0 renal, 97.5%; in the assay on COLO 205 colon, 109%; with DU-145 prostate, 105%; with MALME-3M melanoma it was 85.7%; with MDA-MB-231 breast, 79.2%. Further, the growth was 108% with RXF 393 renal; 93.5% in the assay on SF-268 CNS; 91.3% with SF-295 CNS; 88.4% in the assay with SF-539 CNS; 105% with UACC-257 melanoma; 102% in the assay on M14 melanoma.
`COc1cc(C2C3=C(COC3=O)N(CCO)c3cc4c(cc32)CCC4)cc(OC)c1OC` (stereo not given): the growth with NCI-H23 lung was -26.2% (active); with NCI-H226 lung, 2.98% (active); in the assay on NCI-H322M lung it was 39.8%; with HOP-62 NSCLC it was 7.11% (active); with NCI-H460 lung, -44.8% (active); in the assay on HOP-92 NSCLC it was 78.2%. The growth was 28.9% with A549/ATCC NSCLC; -4.65% (active) with 786-0 renal; -23.7% (active) in the assay with DU-145 prostate; 54.9% in the assay on MALME-3M melanoma; 1.31% (active) in the assay with MDA-MB-231 breast; 26.5% in the assay with RXF 393 renal. For the same compound, the growth was 22% in the assay with SF-268 CNS; -23.6% (active) in the assay with SF-295 CNS; -29.8% (active) with SF-539 CNS; 52.9% in the assay on UACC-257 melanoma; -34% (active) in the assay with M14 melanoma.
For the compound `CCOC(=O)c1cc(C#N)n2ccc3ccccc3c12`, the growth with NCI-H23 lung is 94.7%; with NCI-H226 lung it was 97.5%; in the assay with NCI-H322M lung, 98.1%; in the assay with HOP-62 NSCLC it was 105%; with NCI-H460 lung, 100%; with HOP-92 NSCLC, 93.5%. The growth is 112% with COLO 205 colon; 103% in the assay on DU-145 prostate; 106% in the assay with K-562 leukemia; 104% in the assay with MALME-3M melanoma; 102% with MDA-MB-231 breast; 98.9% with RXF 393 renal. The growth was 94.2% in the assay on SF-268 CNS; 96.5% in the assay on SF-295 CNS; 98.7% in the assay on SF-539 CNS; 104% in the assay with UACC-257 melanoma; 108% in the assay with M14 melanoma.
Take `CC(=O)CCC(=O)OCc1cc(=O)c(O)co1`: the growth in the assay on NCI-H23 lung was 92.8%; in the assay with NCI-H226 lung, 109%; in the assay with HOP-62 NSCLC, 105%; with NCI-H460 lung, 112%; in the assay with HOP-92 NSCLC, 105%; in the assay with NCI-H522 lung, 96%. Moreover, the growth with A549/ATCC NSCLC is 101%; with 786-0 renal, 99.8%; with COLO 205 colon, 125%; with DU-145 prostate, 102%; in the assay with K-562 leukemia, 102%; in the assay on MALME-3M melanoma, 95.5%. Further, the growth in the assay on MDA-MB-231 breast was 110%; in the assay on RXF 393 renal, 113%; in the assay on SF-268 CNS it was 97.7%; in the assay with SF-295 CNS it was 103%; in the assay with SF-539 CNS, 110%; in the assay on UACC-257 melanoma, 99.7%. Besides, the growth in the assay with M14 melanoma was 99.4%.
